ANO1 block: blocks the mouse calcium-activated chloride channel TMEM16A | Q8BHY3 | hit rate 1.2% among 310,000 | normalized B-score (activity score, 25-100; higher = stronger inhibition) at 10 µM | HEK293 TMEM16A/YFP iodide influx fluorescence, ionomycin | AID 588511;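 active = ratio plate-corrected score three or more library SD toward inhibition, starting fluorescence score within five deviations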;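 also: score derived from kinetic fluorescence span divided by baseline fluorescence per well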
CHT allo act: human CHT allosteric activation. Q9GZV3. CHT-expressing cells, membrane potential dye, choline EC20; active compounds read high; LV-AA mutant CHT in HEK293 cells. B-score at 10 µM. hit rate 0.49% among 310,000. AID 488977;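 active = initial fluorescence not abnormally high and integrated response B-score, plate-corrected, over 3 SD above library mean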
TMEM16A act: activates or potentiates the mouse TMEM16A chloride channel; Q8BHY3; HEK293 TMEM16A/YFP-H148Q/I152L, iodide quench fluorescence; active compounds read low; hit rate 0.3% among 340,000; B-score at 10 µM; AID 623877;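 active = fluorescence-ratio B-score plate-corrected deviation score at least 3 library SD below zero, with starting fluorescence score within 5 deviations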;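 also: channel opened by trigger with iodide after compound preincubation; score built on the fluorescence ratio of max minus min over baseline; more negative score means more quench and so TMEM16A activation or potentiation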
CHT block: human CHT choline transport inhibition; Q9GZV3; CHT-expressing cells, membrane potential dye, choline response; active compounds read low; B-score at 10 µM; hit rate 0.86% among 310,000; AID 488975;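 active = B-score over 3 SD under the library average, and starting fluorescence ratio not unusually high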;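 also: choline stimulus applied at its EC90 after an EC20 pre-addition; B-score computed on integrated fluorescence ratio after choline addition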
CHT inh conf: human CHT inhibition, confirmatory screen | shares compounds with CHT block | CHT-expressing cells, choline membrane potential dye; LV-to-AA substituted CHT, HEK293 cells | CHT activity remaining % of control (active compounds read low), % at 10 µM | hit rate 70% among 2,400 | AID 493221;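 active = choline transporter activity left, mean of duplicates at 10 µM, below buffer-only control mean minus 3 SD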;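 also: depolarization triggered by choline at its EC90 following an EC20 pre-addition; 0% = hemicholinium-3 full block and 100% = buffer-only control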
HEK293 CHT ctr: CHT inhibitor counter-screen hit in parental HEK293 cells; shares compounds with CHT block; membrane potential dye, choline response; active = decrease or increase beyond buffer ±3SD; membrane potential ratio readout (active if shifted either direction beyond buffer ±3SD; no single direction) at 10 µM; hit rate 4% among 2,400;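 also: parental cells lack the transporter so any hit is non-specific; ratio is peak minus trough fluorescence over baseline after EC90 choline challenge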
TMEM16A reconf: TMEM16A (mouse) chloride channel inhibition, re-confirmation. shares compounds with ANO1 block. HEK293 TMEM16A/YFP-H148Q, iodide quench fluorescence; ionomycin added to raise cell calcium. inhibition, % at 10 µM. hit rate 39% among 2,300;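 active = mean duplicate percent inhibition, scaled so buffer wells are 0 and the reference blocker 100, over three buffer SD above buffer mean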
TMEM16A Ca cntr: calcium mobilization counter-screen hit for TMEM16A inhibitor series; shares compounds with ANO1 block; TMEM16A/YFP HEK293, Fluo4 calcium mobilization; calcium response (% of ionomycin), % at 10 µM; hit rate 2% among 2,300; AID 652231;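 active = duplicate-averaged calcium signal over 20% of the ionomycin maximum, relative to buffer baseline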;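 also: each well's signal is peak minus trough fluorescence divided by its pre-addition baseline; 0% = buffer wells and 100% = ionomycin wells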
Parental YFP cnt: acts in parental YFP-HEK293 cells lacking TMEM16A, counter-screen; iodide YFP quench, ionomycin; 2,300 tested, under 10 active; YFP ratio F(max-min)/F0 at 10 µM; shares compounds with ANO1 block;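 active = yellow fluorescent protein signal ratio exceeding the buffer control mean by over 5 SD of those controls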;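 also: ratio is mean of duplicate wells from kinetic YFP trace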
ClC-1 rat inh: blocks the rat ClC-1 voltage-dependent chloride channel. shares compounds with ANO1 block. CHO ClC-1-YFP, iodide influx fluorescence quench; iodide control reads 0, buffer control 100. ratio percent, % at 10 µM. 2,300 tested, under 10 active;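 active = duplicate-mean ratio percent above the mean of iodide-only control wells, which defines zero, plus 5 of their SD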;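 also: higher percent means stronger block of ClC-1 iodide influx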
Target sequence (P35524 whole entry, looked up): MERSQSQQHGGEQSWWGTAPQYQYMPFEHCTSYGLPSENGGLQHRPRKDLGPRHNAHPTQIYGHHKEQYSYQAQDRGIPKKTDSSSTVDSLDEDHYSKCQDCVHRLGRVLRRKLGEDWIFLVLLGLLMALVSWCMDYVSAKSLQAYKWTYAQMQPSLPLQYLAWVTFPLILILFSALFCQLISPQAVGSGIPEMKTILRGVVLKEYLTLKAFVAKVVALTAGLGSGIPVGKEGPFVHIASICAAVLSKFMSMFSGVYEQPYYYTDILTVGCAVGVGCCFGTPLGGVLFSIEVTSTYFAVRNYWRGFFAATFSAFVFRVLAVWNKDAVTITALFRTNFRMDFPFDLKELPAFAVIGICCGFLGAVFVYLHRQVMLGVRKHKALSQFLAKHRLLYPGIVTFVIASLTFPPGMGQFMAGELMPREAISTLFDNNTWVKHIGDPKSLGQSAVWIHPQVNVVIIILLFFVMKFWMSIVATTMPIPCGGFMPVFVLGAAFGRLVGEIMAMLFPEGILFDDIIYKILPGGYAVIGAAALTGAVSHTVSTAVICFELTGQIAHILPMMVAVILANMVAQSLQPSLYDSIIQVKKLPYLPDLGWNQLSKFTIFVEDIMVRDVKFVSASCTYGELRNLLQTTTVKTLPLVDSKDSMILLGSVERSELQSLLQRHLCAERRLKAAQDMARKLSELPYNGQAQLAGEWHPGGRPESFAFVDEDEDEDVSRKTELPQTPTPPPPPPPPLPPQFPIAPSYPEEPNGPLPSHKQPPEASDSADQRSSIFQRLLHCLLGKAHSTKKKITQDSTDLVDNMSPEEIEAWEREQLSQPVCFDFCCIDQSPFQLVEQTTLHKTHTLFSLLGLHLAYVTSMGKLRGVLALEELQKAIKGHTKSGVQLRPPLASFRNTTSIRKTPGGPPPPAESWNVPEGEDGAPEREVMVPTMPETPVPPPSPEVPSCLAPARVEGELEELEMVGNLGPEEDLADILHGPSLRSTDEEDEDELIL
Numbers without * were called inactive. An excerpt weighted towards active compounds, which were near 2.3% of everything screened.

Results for O=C(COc1ccccc1Br)c1ccc(O)cc1O ?
ANO1 block: 100*; CHT allo act: inactive; TMEM16A act: inactive; CHT block: -5.7*; CHT inh conf: 54%*; HEK293 CHT ctr: inactive; TMEM16A reconf: inactive; TMEM16A Ca cntr: inactive; Parental YFP cnt: -1; ClC-1 rat inh: -10

How did CC(C)(C)C(=O)Nc1ccccc1C(=O)NCCC(=O)Nc1ccccc1 do in these assays?
ANO1 block: inactive; CHT allo act: inactive; TMEM16A act: inactive; CHT block: inactive

How did CCCC1c2ccc(C)n2CCN1C(=O)Nc1ccccc1Cl (stereo unspecified) do in these assays?
ANO1 block: inactive; CHT allo act: inactive; TMEM16A act: inactive; CHT block: inactive

How did CC(C)(C)OC(=O)C[C@@H]1C/C=C\C[C@@H](CC(=O)NCCO)C(=O)NC[C@@H](c2ccccc2)OC1=O do in these assays?
TMEM16A act: inactive

What do the screens show for `CCn1c(N2CCN(S(=O)(=O)c3ccc(Cl)cc3)CC2)nc2ccccc21`?
ANO1 block: 25*; CHT allo act: inactive; TMEM16A act: inactive; CHT block: -12*; CHT inh conf: 44%*; HEK293 CHT ctr: inactive; TMEM16A reconf: inactive; TMEM16A Ca cntr: inactive; Parental YFP cnt: -1.3; ClC-1 rat inh: -8

Results for CCC(=NC(C)c1ccccc1)c1c(O)n(C)c(=O)n(C)c1=O (stereo unspecified) ?
ANO1 block: 100*; CHT allo act: inactive; TMEM16A act: inactive; CHT block: -7.5*; CHT inh conf: 51%*; HEK293 CHT ctr: inactive; TMEM16A reconf: 22%*; TMEM16A Ca cntr: inactive; Parental YFP cnt: -0.93; ClC-1 rat inh: -24

Results for O=C(c1ccccc1Br)N1CCCC(c2nc(-c3cccs3)no2)C1 (stereo unspecified) ?
ANO1 block: 25*; CHT allo act: inactive; TMEM16A act: inactive; CHT block: -6.3*; CHT inh conf: inactive; HEK293 CHT ctr: inactive; TMEM16A reconf: 19%*; TMEM16A Ca cntr: inactive; Parental YFP cnt: -1; ClC-1 rat inh: -15

Results for CCCOc1ccc(C(=O)NNC(=S)NC(=O)c2ccco2)cc1 ?
ANO1 block: 100*; CHT allo act: inactive; TMEM16A act: inactive; CHT block: -7.9*; CHT inh conf: 54%*; HEK293 CHT ctr: inactive; TMEM16A reconf: 43%*; TMEM16A Ca cntr: 62%*; Parental YFP cnt: -1; ClC-1 rat inh: -10

How did CC1(C)C2CCC1(C)C(NC(=O)/C=C/c1ccccc1)C2 (stereo unspecified) do in these assays?
ANO1 block: inactive; CHT allo act: inactive; TMEM16A act: inactive; CHT block: inactive

How did Cc1cc(C)c(S(=O)(=O)/N=C2\C=C(Nc3ccc(C(=O)O)cc3)C(=O)c3ccccc32)c(C)c1 do in these assays?
ANO1 block: 25*; CHT allo act: inactive; TMEM16A act: inactive; CHT block: -5.6*; CHT inh conf: 25%*; HEK293 CHT ctr: inactive; TMEM16A reconf: 26%*; TMEM16A Ca cntr: inactive; Parental YFP cnt: -1.2; ClC-1 rat inh: -30

Results for C#CCOCCOCCOCCNc1nc(N2CCN(C(=O)CCCCCCCCCCNC(=O)[C@H](CO)n3cc(CCCSC)nn3)CC2)nc(N2CCN(C(=O)CCCCCCCCCCNC(=O)[C@H](CCCCN)n3cc(CCO)nn3)CC2)n1 ?
TMEM16A act: inactive

Results for C[C@]12CCC[C@H](O1)[C@H]([C@@H](O)c1ccccc1)O2 ?
TMEM16A act: inactive

Results for COc1cccc(/C=N/NC(=O)CSc2nnc(C)n2-c2ccccc2)c1O ?
ANO1 block: inactive; CHT allo act: inactive; TMEM16A act: inactive; CHT block: inactive

What do the screens show for `Cc1ccc(S(=O)(=O)Nc2nc(-c3ccccc3)cs2)cc1`?
ANO1 block: inactive; CHT allo act: inactive; TMEM16A act: inactive; CHT block: inactive

Results for O=S(=O)(Nc1nc(-c2ccccc2)cs1)c1cccc(C(F)(F)F)c1 ?
ANO1 block: 100*; CHT allo act: inactive; TMEM16A act: inactive; CHT block: -7.7*; CHT inh conf: 51%*; HEK293 CHT ctr: inactive; TMEM16A reconf: 25%*; TMEM16A Ca cntr: inactive; Parental YFP cnt: -1; ClC-1 rat inh: -20

How did CC(=O)N1c2ccc(S(=O)(=O)N(C)CC(=O)Nc3ccccc3C)cc2CC1C (stereo unspecified) do in these assays?
ANO1 block: inactive; CHT allo act: inactive; TMEM16A act: inactive; CHT block: inactive

What do the screens show for `CC1=NN(C(=O)c2ccc(Br)cc2)C(O)(C(F)(F)OC(F)(F)F)C1` (stereo unspecified)?
ANO1 block: 100*; CHT allo act: inactive; TMEM16A act: inactive; CHT block: -5.1*; CHT inh conf: 44%*; HEK293 CHT ctr: inactive; TMEM16A reconf: 29%*; TMEM16A Ca cntr: inactive; Parental YFP cnt: -0.97; ClC-1 rat inh: -21

How did CCC(C)(C(=O)Nc1c(C)cccc1C)N(C)C(=O)c1ccc2ccccc2n1 (stereo unspecified) do in these assays?
ANO1 block: inactive; CHT allo act: inactive; TMEM16A act: inactive; CHT block: inactive

Results for CCOC(=O)N1CCN(C(=O)c2ccc3c(=O)n(Cc4ccc(Cl)cc4)c(=S)[nH]c3c2)CC1 ?
ANO1 block: inactive; CHT allo act: inactive; TMEM16A act: inactive; CHT block: inactive

How did CCn1c(SCc2nc(-c3ccc(Cl)cc3)no2)nnc1-c1ccco1 do in these assays?
ANO1 block: 100*; CHT allo act: inactive; TMEM16A act: inactive; CHT block: -13*; CHT inh conf: 3.1%*; HEK293 CHT ctr: inactive; TMEM16A reconf: inactive; TMEM16A Ca cntr: 28%*; Parental YFP cnt: -0.93; ClC-1 rat inh: -11

How did CC(c1ccco1)N(C(=O)c1ccccc1NS(=O)(=O)c1ccc(Cl)c([N+](=O)[O-])c1)c1ccccn1 (stereo unspecified) do in these assays?
ANO1 block: 100*; CHT allo act: inactive; TMEM16A act: inactive; CHT block: -7.8*; CHT inh conf: 66%*; HEK293 CHT ctr: inactive; TMEM16A reconf: 26%*; TMEM16A Ca cntr: inactive; Parental YFP cnt: -0.91; ClC-1 rat inh: -22

Assay outcomes (PubChem BioAssay)
